# Only some compounds are listed: those with a hit (about 8% of all), similar ones and a draw of the others.
# MCF10A rerep: A quantitative high throughput screen for small molecules that induce DNA re-replication in MCF 10a normal breast cells; Potency, µM (doses to about 46.1 µM), without a hit: top-dose activity, positive = re-replication, usual class: activators; actives 2.9% (n = 350,000); MCF 10A DNA re-replication, Hoechst nuclear intensity, 48 h; further: % of control where 0% means no effect; nearly all actives have a fitted effect of over 50% in size
# KB-V1 cytotox: qHTS assay for MDR1-selective chemotherapeutics: Primary screen using the drug-selected MDR subline cells KB-V1. KB-V1 MDR cells viability, CellTiter-Glo, 72 h. actives 3.4% (n = 400,000). AID 1347076, 2019. Potency, µM (doses to about 46.1 µM), most hits filed as cytotoxic; further: on the % scale 0 is the no-effect control and ±100 the full control effect; nearly all actives have a fitted effect of over 60% in size
#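 Readout: CellTiter-Glo luminescence, 10 min after addition. Cells: KB-V1 MDR subline, 72 h at 37 degrees C with compound. Analysis: corrected, normalized data fitted to concentration-effect curves.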
# HT1080NT lethal: qHTS for induction of synthetic lethality in tumor cells producing 2HG: qHTS for the HT-1080-NT fibrosarcoma cell line | HT-1080-NT fibrosarcoma viability, CellTiter-Glo ATP luminescence, 48 h | actives 1.6% (n = 360,000) | Potency, µM (series often up to 46.1 µM), for the others: at the top dose activity, negative = less viability, actives largely listed as cytotoxic;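 further: NT is the 2HG producing partner of a matched IDH1 knockdown line; 0% = DMSO-treated cells and -100% = media-only wells without cells; nearly all actives have a fitted effect of over 55% in size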
#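 A 48-hour cytotoxicity screen used HT-1080-NT cells plated 2 hours before compound delivery. ATP-based CellTiter-Glo luminescence measured viability, normalized to DMSO and no-cell controls.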
# HT1080 IDH1KD tx: qHTS for induction of synthetic lethality in tumor cells producing 2HG: qHTS for the HT-1080-IDH1KD cell line; HT-1080 IDH1 knockdown viability, ATP luminescence, 48 h; Potency, µM (titrated, usually from 46.1 µM), inactives show at the highest dose activity, negative = toxicity, hits mostly cytotoxic; actives 2% (n = 360,000); AID 686971, 2013;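 further: 0% = DMSO wells and -100% = cell-free medium wells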
#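 Assay cells: HT-1080 with IDH1 knockdown, 750 per well, RPMI/5% FBS. Exposure: 48 h at 37 °C following 2 h pre-incubation. Read: CellTiter-Glo luminescence; fitted concentration-response, curve class assigned.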
# KB-3-1 cytotox: qHTS assay for MDR1-selective chemotherapeutics: Primary screen using the parental adenocarcinoma cell KB-3-1; KB-3-1 viability, CellTiter-Glo ATP luminescence, 72 h; Potency, µM (series often up to 46.1 µM), usual class: cytotoxic; actives 1.4% (n = 400,000); further: on the % scale 0 is the no-effect control and ±100 the full control effect; nearly all actives have a fitted effect of over 60% in size
#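 72 h, 37 °C compound treatment of KB-3-1 parental cells; CellTiter-Glo added, 10 min, luminescence read. Data corrected against DMSO-only plates and normalized before curve fitting.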
# SW480 rereplic: A quantitative high throughput screen for small molecules that induce DNA re-replication in SW480 colon adenocarcinoma cells; Potency, µM (doses to about 46.1 µM), for the others: top-dose re-replication activation, hits mostly activators; actives 1.8% (n = 340,000); SW480 DNA re-replication, Hoechst DNA content imaging, 48 h; further: % of control where 0% means no effect; nearly all actives have a fitted effect of over 55% in size
#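 Hoechst fluorescence of nuclei (405 nm excitation, 500-530 nm emission) measured by plate-scanning imager after 48 hr compound exposure at 37 C; re-replication scored as increased number of nuclei with elevated intensity.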
# Active calls of the source: *; i = inactive; ? = inconclusive; nt = no result shown; [ ] = dose if it differs, or a comment. The call rests on the fitted dose curve; in most records, active means well fitted curve in the direction sought with a large enough effect; inconclusive means small, poorly fitted or top-dose-only effect, or another doubt; inactive means no such curve, though single readings can be large; an effect the other way counts as inactive or inconclusive. Potency means the concentration at half of the fitted maximal effect.
SMILES,MCF10A rerep,KB-V1 cytotox,HT1080NT lethal,HT1080 IDH1KD tx,KB-3-1 cytotox,SW480 rereplic
COc1cc(NC(=O)Cn2ncc3c([nH]c4ccc(C)cc43)c2=O)cc(OC)c1OC,nt,i,nt,nt,i,nt
CC(O)(c1ccc(F)c(F)c1)c1nc(-c2ccc(F)c(Cl)c2)cs1 (stereo not drawn),nt,i,32.6µM*,?,i,nt
COc1ccc(C(=O)c2oc3ccccc3c2NC(=O)c2cc(=O)c3ccc(C)cc3o2)cc1Cl,nt,i,nt,nt,i,nt
CCOC(=O)NC(=O)CSc1nc(C)cc(C(F)(F)F)c1C#N,13.0%,?,7.3%,-0.1%,i,-4.1%
Cc1ccc(-c2nc(N3CCOCC3)sc2C(=O)N2CCCCC2)cc1,-1.3%,18.4µM*,-0.5%,16.8%,i,?
COc1ccc(COc2cc(-c3cccc(OC)c3)nc3ccc(NC(=O)C(C)C)cc23)cc1,?,?,?,2.91µM*,2.59µM*,14.6µM*
O=c1[nH]c(CCC2CCCC2)nc2ccccc12,-43.9%,16.4µM*,0.3%,-0.4%,i,-60.3%
COc1ccc(NC(=O)Cc2ccccc2)cn1,0.9%,i,8.8%,-2.9%,i,0.7%
COc1ccc(C(=O)Nc2ccccc2C(=O)N/N=C/c2cccc3ccccc23)cc1,5.7%,?,18.4µM*,18.4µM*,?,13.5%
COc1ccccc1-n1cnc(N)c1C(C)=O,-9.6%,i,0.7%,1.7%,i,11.2%
O=C(Cc1ccc(Cl)cc1)Nc1ccccn1,-0.7%,i,15.7%,13.2%,i,?
CC(=O)/C(N=Nc1ccc(SC(F)F)cc1)=C(\C)O,?,i,1.4%,-0.3%,i,8.2µM*
Cc1ccc(Cn2cc(CN3CC(N4CCCCC4)CS3(=O)=O)nn2)cc1 (stereo not drawn),nt,?,17.0%,7.5%,i,nt
CC(=O)NCCNC(=O)c1ccc(Sc2ccccc2)c([N+](=O)[O-])c1,?,i,-3.3%,-1.9%,i,1.9%
Cc1cc(=O)[nH]c(N/N=C/C2=C(N3CCOCC3)C(=C\c3ccc(Cl)cc3)/CC2)n1,?,?,-27.5%,-27.5%,i,0.6%
COc1ccccc1N1CCN(C(=O)c2cc(-c3ccccc3)on2)CC1,?,?,-8.6%,-11.8%,i,-5.5%
CCCNC(=O)c1ccc2c(c1)N=C(C)c1c(C)ccc(C)c1S2,nt,?,nt,nt,0.82µM*,nt
CCc1ccc(NC(=O)CSc2nc3n[nH]c(C)c3c(=N)n2-c2cccc(OC)c2)cc1,?,?,?,11.2µM*,i,19.5%
CCOc1ccc(NC(=O)NCc2ccc3c(c2)CCN3C(C)=O)cc1,nt,i,nt,nt,i,nt
CC(=O)N(CCC1(C(C)C)CCOC(C)(C)C1)Cc1ccco1 (stereo not drawn),0.8%,11.6µM*,-3.2%,-1.7%,i,-2.0%
O=C(NC1CC1)c1ccc(NS(=O)(=O)c2ccc(F)cc2)cc1,-2.8%,i,6.8%,3.7%,i,-14.2%
CCOc1cc(NC(=O)c2cccs2)c(OCC)cc1NC(=O)c1ccccn1,8.2µM*,i,?,21.5%,i,?
CC1(C)Cc2c(C#N)c(N3CCN(C(=O)c4ccccc4)CC3)nc(Cc3ccccc3)c2CO1,3.3%,18.4µM*,?,?,?,7.4%
Cc1ccc(NC(=O)Cn2nnc(C(=O)NCc3cccs3)c2N)cc1F,-1.6%,i,-16.8%,-11.7%,i,-3.3%
Cc1nc(N2CCN(C(=O)c3ccco3)CC2)c(C#N)c2c1CCCC2,6.9%,i,16.0%,12.0%,i,-3.6%
SMILES,MCF10A rerep,KB-V1 cytotox,HT1080NT lethal,HT1080 IDH1KD tx,KB-3-1 cytotox,SW480 rereplic
COc1ccccc1OCCNC(=O)/C=C/c1ccc([N+](=O)[O-])cc1,-72.0%,14.6µM*,6.7%,-1.4%,i,-28.4%
CNc1sc(C(=O)c2cccs2)c(N)c1-c1nc2ccccc2s1,?,i,-3.4%,?,i,2.3%[9.22 µM]
COc1ccc(N(CC(=O)Nc2ccc(C(C)C)cc2)S(=O)(=O)c2c(C)noc2C)cc1,15.5%,i,?,-29.8%,i,4.5%
CNC(=O)c1ccc(-c2sc3nc(N4CCOCC4)c4c(c3c2N)CCCC4)o1,?,?,2.1%,-12.7%,?,7.31µM*
O=C(Nc1cccc(Cl)c1)Nc1nnc(CC2=CCCCC2)s1,?,i,-0.9%,-1.0%,23.1µM*,-3.5%
COc1ccc(C(=O)C2CCCN(Cc3cccn3-c3ccccn3)C2)cc1F (stereo not drawn),?,i,-14.7%,?,i,1.7%[1.84 µM]
COc1ccc(CC(N)c2csc(NC(=O)c3cc(C(C)(C)C)nn3Cc3ccccc3)n2)cc1 (stereo not drawn),nt,?,20.6µM*,20.6µM*,?,nt
CCN(CC)c1ccc(/C=N/NC(=O)c2ccco2)c(O)c1,20.6µM*,i,?,?,?,1.46µM*
COc1ccc2nc(C)cc(NCc3ccc(F)cc3)c2c1,18.4µM*,i,?,16.4µM*,i,?
CCOCc1ccccc1Nc1ncnc2onc(-c3ccc(Cl)cc3)c12,nt,i,nt,nt,i,nt
CN1Cc2c(N3CCOCC3)nc3sc(C#N)c(N)c3c2CC1(C)C,11.8%,i,7.3%,0.5%,i,-11.2%
O=C(/C=C/c1ccco1)NC(=S)Nc1ccc(O)c(-c2nc3ccccc3s2)c1,8.2µM*,?,?,?,5.8µM*,?
CN(CCC#N)c1ccc(C=C(C#N)c2ccc(Br)cc2)cc1,nt,16.4µM*,-27.8%,?,i,nt
COc1cc(Nc2ccc(C)cc2)c([N+](=O)[O-])nc1[N+](=O)[O-],-0.7%,5.8µM*,3.16µM*,3.16µM*,?,0.2%
CC(=O)N1CCN(c2ccc(NCc3ccc(F)cc3)cc2)CC1,-1.2%,i,9.0%,4.7%,i,3.4%
COc1cccc(N/C(SC)=C(/C#N)C(=O)NCc2cccs2)c1,0.5%,?,-4.0%,-10.5%,i,7.8%
CCOc1ccccc1NC(=O)C(=O)N/N=C/c1cc(Br)ccc1O,-9.7%,i,?,?,?,0.82µM*

# Screening data as filed in PubChem BioAssay.
